Reference: PubChem BioAssay (EPA / NIEHS)
Results filed as inconclusive are left out. Active and inactive are the calls of the source. The calls were made as follows, unless noted: active = hit-call score of the fitted dose curve at least 0.9, where 1 is the maximum; inactive = score below 0.9.

Key:
[1] = CCTE_Shafer_MEA_dev_firing_rate_mean: CCTE's Neural Network Formation Assay for Mean Firing Rate, Shafer Lab (AID 2284031);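 also: curve fitted for loss of firing so AC50 reflects decreased mean firing rate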
Method in brief: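 Steps: seed rat cortical cells (1.5 x 10^5/well) with laminin on PEI-coated MEA; dose day 0; record DIV 5/7/9/12, full media and compound exchange after DIV 5 and 9 recordings; compute well-mean firing rate AUC.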

[2] = CCTE_Shafer_MEA_dev_per_burst_spike_percent: CCTE's Neural Network Formation Assay for Percent of Spikes in a Burst, Shafer Lab (AID 2284032);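 also: fitted as a decrease in burst spike percentage below DMSO baseline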
Method in brief: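 Value is trapezoidal AUC over recordings on days 5, 7, 9 and 12 of the well-mean fraction of spikes falling in single-electrode bursts; rat cortical cultures exposed continuously from plating, treatment renewed DIV 5 and 9, fitted downward against DMSO.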

[3] = CCTE_Shafer_MEA_dev_active_electrodes_number: CCTE's Neural Network Formation Assay for Number of Active Electrodes, Shafer Lab (AID 2284040; active = hit-call score of the fitted dose curve at least 0.9, where 1 is the maximum;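 also: potency for loss of active electrodes versus DMSO so lower counts are hits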)
Method in brief: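 Counts electrodes per well firing at least 5 spikes/min, recorded on days 5, 7, 9 and 12 in rat cortical cultures dosed continuously from plating (treatment refreshed DIV 5, 9). Value is the area under the curve over recordings, fitted downward relative to DMSO.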

[4] = CCTE_Shafer_MEA_dev_burst_rate: CCTE's Neural Network Formation Assay for Burst Rate, Shafer Lab (AID 2284042);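 also: potency for loss of burst rate below DMSO control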
Method in brief: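 Rat primary cortical cultures on PEI/laminin MEA; compound from plating, re-dosed at DIV 5, 9 media change. Single-electrode bursts/recording length, well mean of active electrodes; AUC over DIV 5–12 recordings; loss-of-signal vs DMSO.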

[5] = CCTE_Shafer_MEA_dev_bursting_electrodes_number: CCTE's Neural Network Formation Assay for Number of Bursting Electrodes, Shafer Lab (AID 2284043; active = hit-call score of the fitted dose curve at least 0.9, where 1 is the maximum;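 also: potency is for loss of bursting electrodes relative to DMSO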)
Method in brief: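 Number of electrodes reaching ≥1 burst every 2 min was recorded at DIV 5, 7, 9 and 12 and collapsed as trapezoidal area under the curve. Cultures were rat cortical neurons on MEA plates, dosed continuously from plating with medium and treatment refreshed on DIV 5 and 9.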

[6] = CCTE_Shafer_MEA_dev_per_burst_interspike_interval: CCTE's Neural Network Formation Assay for Burst Interspike Interval, Shafer Lab (AID 2284044);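 also: potency for a decrease of within-burst interspike interval below DMSO level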
Method in brief: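 Spontaneous activity of maturing rat cortical networks is recorded on DIV 5, 7, 9 and 12 under chronic compound exposure beginning at plating. Endpoint: burst interspike interval well-mean, collapsed into trapezoidal AUC and fitted in the negative direction relative to DMSO.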

[7] = CCTE_Shafer_MEA_dev_burst_duration_mean: CCTE's Neural Network Formation Assay for Mean Burst Duration, Shafer Lab (AID 2284045);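 also: curve fitted for loss meaning shorter burst duration than DMSO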
Method in brief: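 Mean single-electrode burst duration (first to last spike), averaged over bursting electrodes per well, then integrated as area-under-curve across recordings at days 5, 7, 9 and 12. Rat cortical cultures on MEAs, compound present from plating, refreshed at feeds.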

[8] = CCTE_Shafer_MEA_dev_interburst_interval_mean: CCTE's Neural Network Formation Assay for Mean Interburst Interval, Shafer Lab (AID 2284046);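 also: well-mean interburst interval of bursting electrodes as AUC over four recording days; curve fitted for decrease in interburst interval relative to DMSO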
Method in brief: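 Rat cortical neurons, 1.5 x 10^5 cells/well, 48-well MEA; compound from day 0 through DIV 12, media and treatment renewed DIV 5/9. Recordings DIV 5, 7, 9, 12; well-mean interburst interval → trapezoidal AUC, loss direction vs DMSO.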

[9] = CCTE_Shafer_MEA_dev_inter_network_spike_interval_mean: CCTE's Neural Network Formation Assay for Mean Inter-network Spike Interval, Shafer Lab (AID 2284047)
Method in brief: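 Primary rat cortical neurons on PEI-coated 48-well MEAs (16 electrodes/well) were exposed from plating day 0 to DIV 12, with dosing renewed at DIV 5 and 9. Recordings at DIV 5, 7, 9, 12 were collapsed by trapezoidal AUC, loss-of-signal fit vs DMSO.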

[10] = CCTE_Shafer_MEA_dev_network_spike_peak: CCTE's Neural Network Formation Assay for Mean Number of Electrodes in Network Spike, Shafer Lab (AID 2284049);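 also: fitted for loss of signal meaning fewer electrodes in network spikes than DMSO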
Method in brief: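 Rat cortical primary culture, 1.5 x 10^5 cells/well, 48-well MEA (16 electrodes/well). Dosing day 0 through DIV 12, full media/compound exchange DIV 5, 9. AxIS adaptive spike detection; AUC over days 5/7/9/12; loss-of-signal vs DMSO.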

[11] = CCTE_Shafer_MEA_dev_spike_duration_mean: CCTE's Neural Network Formation Assay for Mean Spike Duration, Shafer Lab (AID 2284051);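 also: mean network spike duration pooled as area under curve over DIV 5 to 12 recordings; potency for a decrease in mean network spike duration versus DMSO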
Method in brief: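 Rat cortical primary cultures, 48-well MEA (16 electrodes/well); compound from plating, renewed DIV 5, 9. Network spike duration (AxIS adaptive detector) recorded DIV 5/7/9/12, combined as trapezoidal AUC; loss direction vs DMSO.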

[12] = CCTE_Shafer_MEA_dev_network_spike_duration_std: CCTE's Neural Network Formation Assay for Standard Deviation of Network Spike Duration, Shafer Lab (AID 2284052);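 also: hits are decreases in network spike duration SD versus DMSO vehicle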
Method in brief: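 Rat cortical cultures, 1.5 x 10^5 cells/well, exposed continuously from plating to DIV 12 with media/compound renewal at DIV 5, 9. Spontaneous activity recorded DIV 5/7/9/12, AxIS adaptive spike detector; AUC across days; negative direction vs DMSO.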

[13] = CCTE_Shafer_MEA_dev_per_network_spike_spike_number_mean: CCTE's Neural Network Formation Assay for Mean Number of Spikes in a Network Spike, Shafer Lab (AID 2284053);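 also: fitted as decrease in spikes per network spike relative to DMSO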
Method in brief: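 Rat cortical primary cultures on 48-well MEA; compound from day 0, re-dosed with full media change DIV 5, 9. Recorded DIV 5, 7, 9, 12; spikes in 0.05 s window at network-spike peak ÷ total network spikes; AUC; loss vs DMSO.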

[14] = CCTE_Shafer_MEA_dev_per_network_spike_spike_percent: CCTE's Neural Network Formation Assay for Percent of Spikes in a Network Spike, Shafer Lab (AID 2284054)
Method in brief: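 Metric: fraction of spikes falling in a 0.05 s window at network-spike peaks. Recordings were made on days 5, 7, 9 and 12 and collapsed by trapezoidal AUC. Cultures were rat cortical neurons on MEA plates, dosed continuously from plating, re-dosed at media changes.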

[15] = CCTE_Shafer_MEA_dev_LDH: CCTE's Lactate Dehydrogenase Assay for Cytotoxicity in the Neural Network Formation Assay, Shafer Lab (AID 2284068; active = hit-call score of the fitted dose curve at least 0.9, where 1 is the maximum;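 also: exposure for twelve days from plating with re-dosing on DIV 5 and 9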)
Method in brief: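 Rat cortical primary neurons, MEA culture; dosing day 0–12, full medium plus compound exchange DIV 5, 9. Read-out: LDH enzyme activity, spectrophotometric. DMSO = negative control/baseline; signal loss → cytotoxicity.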

[16] = CCTE_Shafer_MEA_dev_AB: CCTE's Alamar Blue Assay for Cytotoxicity in the Neural Network Formation Assay, Shafer Lab (AID 2284083; active = hit-call score of the fitted dose curve at least 0.9, where 1 is the maximum;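 also: resazurin reduction fluorescence as viability of cultured neurons; twelve days of exposure from plating with re-dosing on DIV 5 and 9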)
Method in brief: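 Rat cortical primary cultures, 1.5 x 10^5 cells/well on MEA; continuous compound exposure over 12 days of network development, re-dosed with full medium change DIV 5 and 9. Alamar Blue fluorescence; loss of signal = cytotoxicity vs DMSO baseline.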

[17] = CCTE_Shafer_MEA_dev_mutual_information_norm: CCTE's Neural Network Formation Assay for Mutual Information Normalization, Shafer Lab (AID 2284091);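 also: mutual information between electrodes summarised as area under curve across four recording days; potency is for a decrease in mutual information relative to DMSO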
Method in brief: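 Shared information across electrodes, tracked on days 5, 7, 9 and 12 of network development and collapsed as trapezoidal area under the curve. Rat cortical cultures were treated continuously from plating, with treatment renewed at feeds on DIV 5 and 9; DMSO baseline, negative-direction fit.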

[18] = CCTE_Shafer_MEA_dev_correlation_coefficient_mean: CCTE's Neural Network Formation Assay for Mean Correlation Coefficient, Shafer Lab (AID 2284093);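 also: well mean pairwise spike train correlation integrated as AUC over recording days 5 to 12; potency fitted for loss of correlation relative to DMSO vehicle wells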
Method in brief: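 Rat cortical cultures, 1.5 x 10^5 cells/well, dosed from day 0 for 12 days. Spontaneous spikes recorded DIV 5/7/9/12; electrode-pair correlation coefficients averaged, AUC taken. Fit in loss direction vs DMSO.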

[19] = IUF_NPC1b_proliferation_BrdU_72hr: Leibniz Research Institute for Environmental Medicine (IUF) 72-hour Neural Progenitor Cell Bromodeoxyuridine (BrdU) Proliferation Assay (NPC1b) (AID 2284207)
Method in brief: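 Human fetal cortex-derived (GW 16-19) neural progenitor spheres, 0.25-0.35 mm, one per well in EGF/FGF proliferation medium, exposed to compound for 72 h at 37C, pH 7.2-7.6. BrdU incorporation over the final 16 h read by luminescence ELISA, relative to DMSO.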

[20] = IUF_NPC1_viability_72hr: Viability Assessment at 72 hours in the Leibniz Research Institute for Environmental Medicine (IUF) Neural Progenitor Cell Proliferation Assay (NPC1) (AID 2284209)
Method in brief: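 Spheres of primary human neural progenitors were plated singly in proliferation medium and treated for 72 h. Mitochondrial reduction of resazurin was then measured by fluorescence and analysed against DMSO controls.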

[21] = CCTE_Mundy_HCI_Cortical_Synap_Neur_Matur_NeuriteSpotCountPerNeuriteLength: CCTE's Synaptogenesis and Neurite Maturation Assay in rat cortical cells for Neurite Spot Count per Neurite Length, Mundy Lab (AID 2284210)
Method in brief: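 Synaptophysin spots per unit neurite length, measured by automated imaging of MAP2/synaptophysin/Hoechst-stained neurons. Cultures from rat cortex received chemical at DIV 7 with media change through DIV 12; glial growth arrested by AraC at DIV 5; DMSO baseline.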

[22] = CCTE_Mundy_HCI_Cortical_Synap_Neur_Matur_BPCount: CCTE's Synaptogenesis and Neurite Maturation Assay in rat cortical cells for Branch Point Count, Mundy Lab (AID 2284211)
Method in brief: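 HCI read-out of branch points from MAP2/synaptophysin/Hoechst immunofluorescence; rat cortical cultures, AraC DIV 5, dosing DIV 7, fixed DIV 12; fit in positive direction vs DMSO baseline.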

[23] = CCTE_Mundy_HCI_Cortical_NOG_NeuriteCount: CCTE's Neurite Outgrowth Assay in rat cortical cells for Neurite Count, Mundy Lab (AID 2284212);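 also: cells fixed about two days after chemical exposure began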
Method in brief: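 Rat cortical primary cells; compound added 2 h post-plating, 1/10 dilution of working solution. Anti-betaIII-tubulin/AF488 ICC; ArrayScan neurite count vs DMSO.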

[24] = CCTE_Mundy_HCI_Cortical_NOG_NeuriteLength: CCTE's Neurite Outgrowth Assay in rat cortical cells for Neurite Length, Mundy Lab (AID 2284213);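 also: neurites imaged about 48 to 50 h after chemical exposure began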
Method in brief: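 First, rat primary cortical cells were plated and, 2 h later, given test chemical as a 1/10 dilution. Finally, βIII-tubulin immunostaining enabled automated imaging of neurite length.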

[25] = CCTE_Mundy_HCI_Cortical_Synap_Neur_Matur_NeuriteLength: CCTE's Synaptogenesis and Neurite Maturation Assay in rat cortical cells for Neurite Length, Mundy Lab (AID 2284214)
Method in brief: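 Cultures of rat primary cortical cells received chemical at DIV 7 and were fixed at DIV 12, after glial arrest with AraC at DIV 5. Neurite length was measured by automated imaging of MAP2 immunofluorescence.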

Measured: AC50

O=[As]O
active: [1] 2.14 µM | [2] 1.4 µM | [3] 1.41 µM | [4] 2.42 µM | [5] 1.23 µM | [6] 2.43 µM | [7] 2.5 µM | [8] 1.69 µM | [10] 1.67 µM | [11] 1.14 µM | [12] 1.08 µM | [13] 1.14 µM | [14] 1.14 µM | [15] 1.09 µM | [16] 1.82 µM | [17] 1.15 µM | [18] 0.996 µM | [19] 2.03 µM | [20] 2.96 µM | [22] 5 µM | [23] 3.32 µM | [24] 2.48 µM | [25] 6.45 µM
inactive: [9] | [21]
